Experimental data reported in PubChem BioAssay (Tox21).
Records with an inconclusive call do not appear. Activity calls are given as the source filed them. Calls follow the shape of the dose curve; as a rule, active = well fitted cell-killing curve with a large enough effect in the repeat runs; inconclusive = weak or mixed curves, or effect the other way; inactive = flat fitted curve, though single readings scatter.

Test: qHTS assay to identify small molecule antagonists of the estrogen receptor alpha (ER-alpha) signaling pathway using the BG1 cell line in the presence of 0.1 nM 17-beta-estradiol - cell viability counter screen (AID 1259241); also: nearly all actives have a fitted effect of over 40% in size
Conditions: VM7Luc4E2 (BG1) viability, CellTiter-Fluor protease, 22 h, 0.1 nM estradiol agonist added; series mostly up to 92.4 µM; activity change, negative = cytotoxicity: at the top concentration
Source text: National Center for Advancing Translational Sciences [NCATS]
NIH Chemical Genomics Center [NCGC]
U.S. Environmental Protection Agency [EPA]
National Institutes of Environmental Health Sciences [NIEHS]
National Toxicology Program [NTP]
U.S. Food and Drug Administration [FDA]
Estrogen receptor (ER), a member of the nuclear hormone receptor plays an important role in development, metabolic homeostasis and reproduction. Two subtypes of ER, ER-alpha and ER-beta, have similar expression patterns with some uniqueness in both types. Endocrine disrupting chemicals (EDCs) and their interactions with steroid hormone receptors like ER causes disruption of normal endocrine function. Therefore, it is important to understand the effect of environmental chemicals in ER signaling pathway. For identifying ER antagonists, VM7Luc4E2 cell line was used to screen against Tox21 compound libraries.
VM7Luc4E2 cell line (provided by Denison MS, University of California) endogenously express full-length ER-alpha and is stably transfected with a plasmid containing four estrogen responsive elements (ERE) upstream of a luciferase reporter gene. The current screening for identification of ER-alpha inhibitors against Tox21 compound libraries used lower concentration (0.1 nM) of 17beta-Estradiol as a stimulator. The cytotoxicity of the Tox21 compound libraries against VM7Luc4E2 cell line was tested by measuring live-cell protease activity using CellTiter-Fluor assay in the same wells.
Tox21 Assay Protocol Summary:
VM7Luc4E2 cells were cultured in phenol red free assay medium containing 10% charcoal stripped FBS for 5 days prior to the assay. The cells were dispensed at 4,000 cells/well in 4 uL of assay medium into white wall/solid-bottom 1536-well plates (Corning Life Sciences, Corning, NY) using a Multidrop Combi (ThermoFisher Scientific, Waltham, MA) dispenser. After the assay plates were incubated at 37C and 5% CO2 for 24 hr, 23 nL of compounds dissolved in DMSO, positive controls or DMSO only was transferred to the assay plates by a Pintool station (Kalypsys, San Diego, CA). The transfer of compounds was followed by the addition of 1 uL of 0.1 nM (final concentration) agonist (17beta-Estradiol)/assay medium using a Flying Reagent Dispenser (FRD, Aurora Discovery, San Diego, CA). The plates were incubated at 37C and 5% CO2 for 22 hr. For cytotoxicity assay, 1 uL of CellTiter-Fluor reagent (Promega Corporation, Madison, WI) was added to each well using the FRD and after 30 min incubation at 37C and 5% CO2, The fluorescence intensity was measured using ViewLux plate reader (PerkinElmer, Shelton, CT).
% is scaled to controls: 0 for no effect and ±100 for the full control effect.

Compound | activity change, negative = cytotoxicity
NS(=O)(=O)c1cc2c(cc1Cl)NC(CSCc1ccccc1)=NS2(=O)=O | 3.95% [at 42.5 µM] (inactive)
O=C(O)c1ccccc1-c1ccc(C(F)(F)F)cc1 | 9.68% [at 42.5 µM] (inactive)
NCC[C@H](O)C(=O)N[C@@H]1C[C@H](N)[C@@H](O[C@H]2O[C@H](CN)[C@@H](O)[C@H](O)[C@H]2O)[C@H](O)[C@H]1O[C@H]1O[C@H](CO)[C@@H](O)[C@H](N)[C@H]1O | 7.28% [at 0.349 µM] (inactive)
COC(C(=O)O)c1ccccc1 (stereo not given) | 1.38% (inactive)
CCCc1ccc(N)cc1 | 3.86% (inactive)
CN(C)N=Nc1ccccc1 | 1.76% (inactive)
CC(C)=CCC/C(C)=C/C(=O)O | -2.88% (inactive)
Cc1onc(-c2ccccc2)c1-c1ccc(S(N)(=O)=O)cc1 | 4.84% [at 42.5 µM] (inactive)
CC(C)[C@H](N)C(=O)OCCOCn1cnc2c(=O)[nH]c(N)nc21 | -4.18% [at 42.5 µM] (inactive)
CC(C)(C)N(CCO)CCO | 8.78% (inactive)
Nc1cc(C(Cl)=C(Cl)Cl)c(S(N)(=O)=O)cc1S(N)(=O)=O | 1.52% [at 42.5 µM] (inactive)
CCCc1ccccc1O | -5.26% (inactive)
NC(=O)c1ncn([C@@H]2O[C@H](CO)[C@@H](O)[C@H]2O)c1O | -17.6% [at 42.5 µM] (inactive)
C=C(C)C(=O)OCCC(C)OC(=O)C(=C)C (stereo not given) | 8.36% (inactive)
NC(=S)Nc1cccc2ccccc12 | 7.82% [at 8.39 µM] (inactive)
NCCN1CCNC1=O | -4.84% (inactive)
NC(=O)Nc1nc2ccccc2[nH]1 | 19.4% (inactive)
OC/C=C/c1ccccc1 | 2.07% (inactive)
COC(=O)[C@H]1[C@H]2C[C@@H]3c4[nH]c5cc(OC)ccc5c4CCN3C[C@H]2C[C@@H](OC(=O)COc2ccc(OC)cc2)[C@@H]1OC | -0.0178% [at 42.5 µM] (inactive)
O=C(O)c1cccc(C(=O)O)n1 | 2.46% (inactive)

Compound | activity change, negative = cytotoxicity
CCCCOCC(C)OCC(C)O (stereo not given) | 2.43% (inactive)
Cc1ccccc1Br | 15.9% (inactive)
COc1cc(CCC(C)=O)ccc1O | -0.67% (inactive)
CN(C)C(=O)Nc1ccccc1 | -0.894% (inactive)
CC(C)c1cccc(C(C)C)c1N | 0.198% (inactive)
N[C@@H](CS)C(=O)O | -7.53% (inactive)
COCCOC(=O)CC#N | 3.56% (inactive)
Cc1c(F)cc2c(=O)c(C(=O)O)cn3c2c1CCC3C (stereo not given) | -8.51% [at 42.5 µM] (inactive)
COc1cc(O)cc(O)c1 | 4.97% [at 42.5 µM] (inactive)
NC(=O)CCCCC1CCSS1 (stereo not given) | 2.22% [at 42.5 µM] (inactive)
CCC(C)(C)C1CCC(OC)CC1 (stereo not given) | -2.85% (inactive)
CCN1CCN(c2cc3c(cc2F)c(=O)c(C(=O)O)cn3C2CC2)CC1 | 0.812% [at 42.5 µM] (inactive)
N#CCN(CC#N)CCN(CC#N)CC#N | 3.63% (inactive)
COc1nc(C)nc(N)n1 | 0.28% (inactive)
COC(=O)CCCCCCCCC(=O)OC | 9.74% (inactive)
NS(=O)(=O)c1cc(C2(O)NC(=O)c3ccccc32)ccc1Cl (stereo not given) | -1.52% [at 42.5 µM] (inactive)
O=c1[nH]c2ccccc2c(=O)n1CCCl | -4.34% [at 42.5 µM] (inactive)
CO[Si](OC)(OC)OC | -3.88% (inactive)
CC(C)CCCC(C)NCCC(C)C (stereo not given) | 1.4% [at 42.5 µM] (inactive)
CCO[Si](C)(OCC)OCC | -6.28% (inactive)
